Assay results published in the supplement of paper PMC10338343.
± gives the standard deviation. Whole data set: some 6,600 sequences, median “pre-steady-state target cleavage rate” near 0.07, cut for the highest 2% near 0.72. This excerpt belongs to a sample that is enriched for the highest values.

Tested on: MIWI (PIWIL1) piRISC loaded with Kctd7 piRNA (30 nt)
Assay: pre-steady-state target cleavage rate (min^-1); MIWI and MILI are mouse PIWI proteins and EfPiwi is from a freshwater sponge; tags in brackets are library labels; higher = faster piRNA-guided slicing of the target
Settings: guide: Kctd7 piRNA 5'p-UGUUAAUCUCUCAGAGAAGGUGACAGUGAU; auxiliary factor: 500 nM mouse GTSF1
Description: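 Cleave-'n-Seq: a library of target RNAs (target site embedded in constant flanks, ACAGCATTCCGCGTTAGTGATATCCG... 5' flank; DNA-blocked outside the site) at 0.1 nM was incubated with 1 nM active mouse MILI or MIWI piRISC (synthetic 5'-monophosphorylated piRNA guide) with or without 500 nM mouse GTSF1 at 33 °C for 1 min to 16 h. Uncleaved targets were sequenced and normalised to non-target controls, and the pooled three trials were fitted to a burst-and-steady-state model to give the pre-steady-state cleavage rate (min^-1; k3 is constrained to at most 1e-4). Sequence is the target site only; target names encode pairing extent (gX:gY) and contiguous / 1-mismatch / 2-mismatch / bulge geometry. Fits with R² ≤ 0 are excluded.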

| Sequence | pre-steady-state target cleavage rate |
| --- | --- |
| UAGUGAGUCUCCUUCUCUGAGAGAUUUACA | 0.0124 ± 0.0051 |
| UAGUGAGACACCUUCUCUGAGAGAUUAAGA | 0.0909 ± 0.019 |
| AACACUGUCACGUUCUCUGAGAGAUUAACA | 0.71 ± 0.035 |
| UAGUGUGUCGACCUUCUCUGAGAGAUUAACA | 0.155 ± 0.017 |
| AUCACUGUCACCAUCUCUGAGAGAUUAAGA | 0.184 ± 0.032 |
| UAGACUCGUCACCUUCUCUGAGAGAUUAACA | 0.687 ± 0.041 |
| UUCACAGUCACCUUCUCUGAGAGAUUAACA | 0.656 ± 0.027 |
| UAGUCUGUCACCUUCUCUGAGAGAUAAUGA | 0.0204 ± 0.0082 |
| UAGACUGUCACGCUUCUCUGAGAGAUUAACA | 0.563 ± 0.029 |
| UUCACCGUCACCUUCUCUGAGAGAUUAACA | 0.698 ± 0.03 |
| UAGUGACUCACCUUCUCUGAGUGAUAAACA | 0.0392 ± 0.007 |
| UAGUGUGUCACCUUGUCUGAGAGAUUUUGA | 0.00982 ± 0.0057 |
| UAGUGUGUCAGCUUCUCUGAGAGAUUAAGA | 0.0938 ± 0.015 |
| UUCACUGAUCACCUUCUCUGAGAGAUUAACA | 0.653 ± 0.052 |
| UUCACUGUCACCUUGCUCUGAGAGAUUAACA | 0.747 ± 0.11 |
| UAGACUCACACCUUCUCUGAGAGAUUAUGA | 0.0733 ± 0.015 |
| AUCACUGGUCACCUUCUCUGAGAGAUUAACA | 0.742 ± 0.047 |
| UUCACUGUGCACCUUCUCUGAGAGAUUAACA | 0.606 ± 0.05 |
| UAGUCUGACACCUUGUCUGAGAGAUUAACA | 0.164 ± 0.022 |
| UACACUGUCACCUUCACUGAGAGAUUUUGA | 0.302 ± 0.099 |
| UUGACUGUCACCUACUCUGAGAGAUUAACA | 0.689 ± 0.041 |
| UAGUGUGUCACCUUCUCUGAGUGAUUAUCA | 0.00944 ± 0.0044 |
| UUCACUCUCACCAUCUCUGAGAGAUUAACA | 0.465 ± 0.024 |
| UACACUCGUCACCUUCUCUGAGAGAUUAACA | 0.77 ± 0.035 |
| AUGACUGUCACCAUCUCUGAGAGAUUAACA | 0.817 ± 0.06 |

| Sequence | pre-steady-state target cleavage rate |
| --- | --- |
| UACACUGUCACCUUGUCUGAGAGAUUUACA | 0.989 ± 0.19 |
| UAGUGAGUCACCUUAUCUGAGAGAUUAACA | 0.363 ± 0.02 |
| AUCCACUGUCACCUUCUCUGAGAGAUUAACA | 0.712 ± 0.046 |
| AUCCUGUCACCUUCUCUGAGAGAUUAACA | 0.744 ± 0.052 |
| UACACUGUCGACCUUCUCUGAGAGAUUAACA | 0.229 ± 0.026 |
| UAGUGACUCUACCUUCUCUGAGAGAUUAACA | 0.122 ± 0.014 |
| UUCACUGUCAUCUUCUCUGAGAGAUUAACA | 0.596 ± 0.027 |
| UAGACUGUCACCUUCUCUGAGAGGAUUAACA | 0.369 ± 0.036 |
| UAGUCUGUCACCUUCUCUGAGUGAUUUACA | 0.0221 ± 0.0058 |
| UAGUCUGUCACCUUCUCUGACAGAUUUACA | 0.0113 ± 0.0036 |
| UAGUCUGUCACCUUCUCUGAGACAUAAACA | 0.0237 ± 0.0074 |
| AUCACUGUCAACCUUCUCUGAGAGAUUAACA | 0.269 ± 0.021 |
| UACACUUGUCACCUUCUCUGAGAGAUUAACA | 0.631 ± 0.088 |
| UACUACUGUCACCUUCUCUGAGAGAUUAACA | 0.694 ± 0.032 |
| UAGACUGUCACGUUCUCUGAGUGAUUAACA | 0.00628 ± 0.0015 |
| UAGUCUCUCACGUUCUCUGAGAGAUUAACA | 0.0195 ± 0.0042 |
| UAGUGACAGUGCCUUCUCUGAGAGAUUAACA | 0.356 ± 0.034 |
| UAGUCUGUCACCUUCUGUCAGAGAUUAACA | 0.01 ± 0.0034 |
| AUCACUGUCACCUUCUCUGAGGGAUUAACA | 0.75 ± 0.041 |
| AUCACUGUCAGCUUCUCUGUGAGAUUAACA | 0.237 ± 0.013 |
| AUCACUGUCACCUUGUCUGAGAGAUUUACA | 0.799 ± 0.14 |
| UAGUCUGUCACCUUCUCUGAGAGAUUAGACA | 0.138 ± 0.041 |
| AUCAAUGUCACCUUCUCUGAGAGAUUAACA | 0.672 ± 0.03 |
| AUCACUGACACCUUCUCUGAGAGUUUAACA | 0.644 ± 0.16 |
| UAGUGACACACCAUUCUCUGAGAGAUUAACA | 0.245 ± 0.022 |

| Sequence | pre-steady-state target cleavage rate |
| --- | --- |
| AUCACUGUCAUCUUCUCUGAGAGAUUAACA | 0.827 ± 0.041 |
| UAGUCGGUCACCUUCUCUGAGAGAUUAACA | 0.73 ± 0.037 |
| UAGACUGUGCACCUUCUCUGAGAGAUUAACA | 0.651 ± 0.048 |
| AUCACUGUCACCGUCUCUGAGAGAUUAACA | 0.608 ± 0.038 |
| UUACUGUCACCUUCUCUGAGAGAUUAACA | 0.743 ± 0.041 |
| AUCACUGUCACCUUGACUGAGAGAUUUUGA | 0.839 ± 0.22 |
| UAGUGACAGUGGAAGUCUGAGAUAUUAACA | < 0.0001 |
| AUCACUGUCGACCUUCUCUGAGAGAUUAACA | 0.172 ± 0.017 |
| AUCACUGUCACCAUCUCUGAGAGAUAAACA | 0.31 ± 0.03 |
| AUCACUGUCACCUUCUCUGAGAAUUAACA | 0.366 ± 0.11 |
| UAGUGACACACCUUCACUGAGAGAUAAACA | 0.112 ± 0.022 |
| UAGGCUGUCACCUUCUCUGAGAGAUUAACA | 0.803 ± 0.045 |
| UAGACAGUCACCAUCUCUGAGAGAUUAACA | 0.68 ± 0.042 |
| UUCUACUGUCACCUUCUCUGAGAGAUUAACA | 0.677 ± 0.038 |
| UUCACUGUCACCUUCUCUCUGAGAUUAACA | 0.0263 ± 0.0076 |
| UUCACAGUCACGUUCUCUGAGAGAUUAACA | 0.685 ± 0.027 |
| UACACUGUCACCUUCUCUGAGACUUUAUGA | 0.00869 ± 0.0047 |
| UUCGACUGUCACCUUCUCUGAGAGAUUAACA | 0.859 ± 0.06 |
| UAGACAGUCACCUUCUCUGAGAGAUUAUCA | 0.252 ± 0.029 |
| UUUCACUGUCACCUUCUCUGAGAGAUUAACA | 0.415 ± 0.04 |
| AUCACUUUCACCUUCUCUGAGAGAUUAACA | 0.622 ± 0.027 |
| UAGACUGUCGACCUUCUCUGAGAGAUUAACA | 0.121 ± 0.013 |
| UACACUGUCACCUUGACUGAGAGAUUUUGA | 0.117 ± 0.039 |
